Values joined by “and” are separate entries in the source; they are usually repeats but may differ in a detail not shown here. Equal entries are not always repeated. ± gives the standard deviation of the averaged measurements.

The assay deals with HT-1080. Briefly: relative cell viability with RSL3 co-treatment (fraction of control); higher = stronger protection from RSL3-induced ferroptosis (higher viability). Conditions: 10 µM.
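Also: viability read as CCK-8 absorbance at 450 nm in cells co-exposed to the GPX4 inhibitor RSL3, relative to a 0.01% DMSO vehicle control.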

In the case of `NC(=O)c1cnc(N[C@@H]2CCCC[C@@H]2N)nc1Nc1cccc(-n2nccn2)c1`, the relative cell viability was 0.56 ± 0.11.

For the molecule `Cc1cc(F)c(Nc2ncnc3cc(OCc4ccccc4)ccc23)cc1O`, the relative cell viability is 0.797 ± 0.021.

As to `CC(C)c1cnn2c(NCc3ccccc3)cc(NCCCCCCN)nc12`, the relative cell viability stood at 0.623 ± 0.085.

In the case of `Cc1ccc(Nc2nccc(N(C)c3ccc4c(C)n(C)nc4c3)n2)cc1S(N)(=O)=O` [Pazopanib], the relative cell viability turned out to be 0.71 ± 0.12.

As for `CCCS(=O)(=O)Nc1ccc(F)c(C(=O)c2c[nH]c3ncc(-c4ccc(Cl)cc4)cc23)c1F` [Vemurafenib (PLX4032, RG7204)], the relative cell viability was 0.323 ± 0.091.

Take `C=CC(=O)Nc1cccc(Nc2nc(Nc3ccc(OCCOC)cc3)ncc2F)c1`: the relative cell viability was found to be 0.563 ± 0.078.

Turning to `O=C1NC(=O)C(c2ccccc2[N+](=O)[O-])=C1Nc1ccc(O)c(Cl)c1`, the relative cell viability was 0.847 ± 0.031.

Regarding `O=C1NC(=O)C(=Cc2ccc(-c3ccc(F)cc3)o2)S1` (stereo in doubt), the relative cell viability was found to be 0.887 ± 0.11.

As to `COc1ccc(-c2nc(N3CCOCC3)c3sc(CN(C)c4ncc(C(=O)NO)cn4)cc3n2)cn1`, the relative cell viability stood at 0.577 ± 0.15.

As for `CN(C)Cc1cccc(N/C(=C2\C(=O)Nc3cc(C(N)=O)ccc32)c2ccccc2)c1`, the relative cell viability was found to be 0.627 ± 0.045.

Take `C[C@H](NC(=O)/C(C#N)=C/c1cccc(Br)n1)c1ccccc1`: the relative cell viability amounted to 0.807 ± 0.13.

In the case of `NC1(Cc2ccc(Cl)cc2)CCN(c2ncnc3[nH]ccc23)CC1`, the relative cell viability was found to be 0.473 ± 0.25.

In the case of `Cc1ccc(-n2nc(C(C)(C)C)cc2NC(=O)Nc2ccc(OCCN3CCOCC3)c3ccccc23)cc1` [Doramapimod (BIRB 796)], the relative cell viability amounted to 0.57 ± 0.03.

On to `COc1cc2ncnc(Nc3cccc(Cl)c3)c2cc1OC` [AG-1478 (Tyrphostin AG-1478)], for which the relative cell viability was determined as 0.68 ± 0.2.

As for `O=C(c1ccc(F)c(F)c1Nc1ccc(I)cc1F)N1CC(O)([C@@H]2CCCCN2)C1` [Cobimetinib (GDC-0973, RG7420)], the relative cell viability turned out to be 0.797 ± 0.032.

For `CN(c1ncccc1CNc1nc(Nc2ccc3c(c2)CC(=O)N3)ncc1C(F)(F)F)S(C)(=O)=O`, the relative cell viability is 0.763 and 0.527.

In the case of `COc1ccc(-c2cc3c(C)nc(N)nc3n([C@H]3CC[C@H](OCCO)CC3)c2=O)cn1`, the relative cell viability is 0.597 ± 0.16.

With `CC(C)(C)c1cc(NC(=O)Nc2ccc(-c3cn4c(n3)sc3cc(OCCN5CCOCC5)ccc34)cc2)no1` [Quizartinib (AC220)], the relative cell viability was 0.473 ± 0.04.

On to `O=C(c1ccc(/C=C/c2n[nH]c3ccccc23)cc1)N1CCNCC1`, for which the relative cell viability turned out to be 0.773 ± 0.076.

As for `C=CC(=O)N1CCC[C@@H](n2nc(-c3ccc(Oc4ccccc4)cc3)c3c(N)ncnc32)C1`, the relative cell viability was determined as 0.933 ± 0.11.

Turning to `COc1cc2ncnc(Nc3ccc(F)c(Cl)c3)c2cc1OCCCN1CCOCC1` [Gefitinib (ZD1839)], the relative cell viability was 0.66 ± 0.072.

Consider `COc1ccc(CNC(=O)Nc2ncc([N+](=O)[O-])s2)cc1`, for which the relative cell viability is 0.45 ± 0.03.

For `CC1(C)CNc2cc(NC(=O)c3cccnc3NCc3ccncc3)ccc21` [Motesanib Diphosphate (AMG-706)], the relative cell viability is 0.533 ± 0.21.

As for `Clc1ccc(Nc2nnc(Cc3ccncc3)c3ccccc23)cc1` [Vatalanib (PTK787) 2HCl], the relative cell viability is 0.827 ± 0.047.

For `Cc1c(NC(=O)OC[C@@H]2COCCN2)cn2ncnc(Nc3ccc4c(cnn4Cc4cccc(F)c4)c3)c12`, the relative cell viability is 0.793 ± 0.023.

On to `COc1cc(Nc2ncc3c(n2)-c2ccc(Cl)cc2C(c2c(F)cccc2OC)=NC3)ccc1C(=O)O` [Alisertib (MLN8237)], for which the relative cell viability worked out at 0.39 ± 0.18.

As for `CNC(=O)c1cc(Oc2ccc(NC(=O)Nc3cc(C(C)(C)C)nn3-c3ccc4ncccc4c3)c(F)c2)ccn1` [Rebastinib (DCC-2036)], the relative cell viability was 0.3 ± 0.085.

For `C=CCc1ccc(O)c(-c2ccc(O)c(CC=C)c2)c1` [Honokiol], the relative cell viability was 0.85 ± 0.04.

In the case of `O=c1ncn2nc(Sc3ccc(F)cc3F)ccc2c1-c1c(Cl)cccc1Cl`, the relative cell viability came to 0.5 ± 0.14.

For the molecule `CC(C)(C)c1nc(-c2cccc(NS(=O)(=O)c3c(F)cccc3F)c2F)c(-c2ccnc(N)n2)s1`, the relative cell viability was 0.577 ± 0.11.

Turning to `C=CC(=O)Nc1cccc(Nc2nc(Nc3ccc(NC4CN(CCF)C4)cc3OC)ncc2C(F)(F)F)c1`, the relative cell viability was determined as 0.443 ± 0.068.

Consider `COc1cc(-c2cc(-c3ccc(N4CCNCC4)cc3)cnc2C)cc(OC)c1OC`, for which the relative cell viability was 0.74 ± 0.075.

For the molecule `Nc1nc(N)c2nc(-c3cccc(O)c3)c(-c3cccc(O)c3)nc2n1`, the relative cell viability was determined as 0.72 ± 0.03.

Take `C[C@@H](N)[C@H]1CC[C@H](C(=O)Nc2ccncc2)CC1`: the relative cell viability turned out to be 0.843 ± 0.032.

Consider `CN1CCCN(C(=O)c2cccc(-c3ccc(/C=C4/C(=O)Nc5ccc(Cl)cc54)o3)c2)CC1`, for which the relative cell viability worked out at 0.743 ± 0.061.

`Cn1cc(C2=C(c3ccc(Cl)cc3Cl)C(=O)NC2=O)c2ccccc21`: the relative cell viability was found to be 0.8333 ± 0.0058.

Turning to `CNc1nc(Nc2cnn([C@H]3CCN(C4COC4)C[C@@H]3F)c2Cl)ncc1C(F)(F)F`, the relative cell viability turned out to be 0.617 ± 0.032.

Regarding `N#CC(=C(/N)Sc1ccccc1N)/C(C#N)=C(\N)Sc1ccccc1N`, the relative cell viability was found to be 0.84 ± 0.017.

Take `Cc1ccc(S(=O)(=O)/C=C/C#N)cc1`: the relative cell viability worked out at 0.463 ± 0.042.

The record behind these values is the supplement of paper PMC9588786.
